Test results reported in PubChem BioAssay (NCI).
Compounds without any hit were thinned out: in the full panel of roughly 83,000, 20% have a hit.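 Treatment: one concentration, 48 hours, 96-well format. Scoring: percent growth, with anything below 10 considered active.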 Values without a mark were called inactive. Active and inactive are the calls of the source.

System: HT29 colon
Test: NCI-60 one-dose screen, 48 h (100 = growth as untreated, 0 = no growth, -100 = all killed)
Conditions: 10 µM unless noted
Procedure: Growth inhibition of the HT29 human tumor cell line is measured as a screen for anti-cancer activity. Cells are grown in 96 well plates and exposed to the test compound for 48 hours. Compounds are tested at a single concentration, which is 10^-5 M for most compounds. The reported endpoint is percent growth (GI% or GIPRCNT), where numbers from 0 - 100% represent growth inhibition, and numbers from -100% - 0 represent cell death. For example, a value of 40 represents 60% growth inhibition. A value of 0 means no net growth occurred over the course of the experiment. A value of -40 indicates 40% of cells at the beginning of the experiment died by the end of the experiment. A value of -100 means all cells are dead at the end of the experiment.
NCI-60 Human Tumor Cell Lines Screen was performed using the standard one-dose NCI protocol, which is described in more detail at https://dtp.cancer.gov/discovery_development/nci-60/default.htm.
Compounds with GIPRCNT values below 10 were considered active. Activity score was based on GIPRCNT using the following formula: […]
Score is 0 for GIPRCNT values of 100 or above, 50 for GIPRCNT values of 0, and 100 for GIPRCNT values of -100.

SMILES | growth
Cc1ccnc(Nc2nc3ccccc3[nH]2)n1 | 100%
CCN(CC)CCOC(=O)Nc1c(C(C)C)cccc1C(C)C | 92.8%
N#Cc1ccc(OC(=O)Nc2c(Cl)cc(Cl)cc2Cl)cc1 | 104%
Oc1cc2ccccc2c(-c2c(O)c(O)cc3ccccc23)c1O | 45.3%
Cc1ccc(C)c(CN(C)C)c1O | 115%
Oc1cccnc1CN1CCCC1 | 108%
O=C(O)c1ccccc1Cc1ccc2c(c1)CCCC2 | 107%
NC(CO)(CO)c1ccccc1 | 100%
CN1CCN(C(=S)S)CC1 | 75.5%
NC(CSSCC(N)C(=O)O)C(=O)O (stereo not given) | 5.05% (active)
CCOP(=O)(NC(c1ccccc1)c1ccccc1)OCC | 107%
CCCCCCCCCc1ccc(OC(C)=O)cc1 | 102%
O=[n+]1ccn([O-])c2ccccc21 | 108%
CCC1CCC(C)NC1 (stereo not given) | 104%
CCN(Cc1ccc(Cl)c(Cl)c1)c1ccc2nc(N)nc(N)c2c1C | -79.1% (active)
CC(C)(N)CO[C@H]1C[C@H]2CC[C@@]1(C)C2(C)C | 101%
Ic1cccs1 | 94.2%
Cc1cc(Cl)cc(Cc2cc(Cl)cc(C)c2O)c1O | 98.1%
N#Cc1ccc2nc[nH]c2c1 | 112%
O=C(CCl)Nc1ccccc1SCc1cc(Cl)cc2c1OCOC2 | 82.5%

SMILES | growth
c1ccc(-c2ccc3ccccc3c2)cc1 | 80.8%
CC(=O)/C(C)=N\OC(=O)Nc1ccccc1 | 99.4%
CCOC(=O)CO | 107%
COc1cc(OC)c(NC(=O)C(Sc2nc(C)cc(C)c2C#N)c2ccccc2)cc1Cl (stereo not given) | 107%
COc1cc(N)c2ncccc2c1Cl | 91.1%
NC(=S)c1c(N)n(C2OC(CO)C(O)C2O)c2ncnc(N)c12 (stereo not given) | 5.09% (active)
COC(c1ccc2c(c1)OCO2)C(C)Br (stereo not given) | 88.8%
COc1ccc(C)cc1NC(=O)SC(C)C | 104% [100 µM]
C=COC(=O)C(C)(C)C | 104%
COc1ccc(/C=C\C(=O)/C=C/c2ccc(OC)cc2)cc1 | 49.3%
CSCCC(NC(=O)C(Cl)Cl)C(=O)O (stereo not given) | 100%
NC(=O)N1CCOCC1 | 92.4%
O=C(NCCc1ccccc1)/C(=C\c1ccc(Cl)cc1Cl)NC(=O)c1ccccc1 | 98.3%
OCCc1ccc(Cl)cc1 | 99.9%
Oc1ccc(N=Cc2ccc(OCc3ccccc3)cc2)cc1 | 109%
COC(=O)C1(CC(C)=O)NC(=S)NC(=O)C1C#N (stereo not given) | 104%
CCOC(=O)CSCCC#N | 97.9%
CC1CC(C)S(=O)(=O)C1 (stereo not given) | 99.9%
O=S(Cc1ccccc1)/C(=C/NC(=S)Nc1cc(Cl)ccc1Cl)c1ccccc1 (stereo not given) | 97.4%
CNc1ccccc1C(N)=O | 103%
